From PubChem
L3MBTL1 block = blocks human L3MBTL1; Potency, µM (series often up to 57.1 µM), for inactives: at the top dose activity, negative = inhibition, most hits filed as inhibitors; 0.66% of 230,000 active; Q9Y468; AlphaScreen L3MBTL1–H3K9me1 peptide binding; AID 485360; further: on the % scale 0 is the no-effect control and ±100 the full control effect; nearly all actives have a fitted effect of over 60% in size
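AlphaScreen proximity signal between nickel-chelate acceptor and streptavidin donor beads (final 10 ug/mL) reports binding of 50 nM L3MBTL1 to 75 nM biotin-H3 K9me1 peptide; complex incubated with compounds 30 min at room temperature; cefsulodin titration as control.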
JMJD2A Tudor inh = blocks the human JMJD2A Tudor domain. Potency, µM (top dose mostly 114 µM), for inactives: top-dose activity change, negative = inhibition, most hits filed as inhibitors. 4.4% of 390,000 active. AID 504339. AlphaScreen JMJD2A-Tudor / H3K4me3 peptide binding. O75164; further: on the % scale 0 is the no-effect control and ±100 the full control effect; nearly all actives have a fitted effect of over 50% in size
G9a inh = inhibitors of human histone lysine methyltransferase G9a; G9a H3K9 monomethylation, AlphaScreen, 2 h; AID 504332; 8.8% of 350,000 active; Q96KQ7; Potency, µM (series often up to 102 µM), inactives show at the top dose activity, negative = inhibition, usual class: inhibitors; further: on the % scale 0 is the no-effect control and ±100 the full control effect; nearly all actives have a fitted effect of over 75% in size
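G9a (20 nM) preincubated 15 min RT with compounds, then 500 nM biotinylated H3K9 peptide and 20 uM SAM added; 2 h RT reaction. Monomethyl-H3K9 product detected by AlphaScreen with anti-H3K9me1 antibody, streptavidin donor and anti-rabbit IgG acceptor beads.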
BAZ2B block = BAZ2B (human) inhibition. Q9UIF8. AlphaScreen BAZ2B-H3K14Ac peptide displacement. Potency, µM (doses to about 114 µM), without a hit: at the top dose activity change, negative = inhibition, actives largely listed as inhibitors. 4.4% of 360,000 active. AID 504333; further: on the % scale 0 is the no-effect control and ±100 the full control effect; nearly all actives have a fitted effect of over 60% in size
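Complex of BAZ2B and biotin-H3K14Ac (50 nM apiece) forms over 30 min at RT, then faces library compounds up to 110 uM for another 30 min; AlphaScreen beads added, 20 min dark incubation, luminescence read.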
HP1b binding inh = HP1-beta chromodomain-methylated histone interaction inhibition; AlphaScreen HP1-beta / biotin-H3K9me3 peptide binding; 0.56% of 390,000 active; Potency, µM (doses to about 114 µM), for inactives: top-dose activity change, negative = inhibition, most hits filed as inhibitors; further: nearly all actives have a fitted effect of over 70% in size
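HP1-beta protein (50 nM final) preincubated 30 min at room temperature with biotinylated H3(1-18)K9me3 peptide (50 nM) in PBS pH 7.4, 0.01% Tween-20, then compound added for 30 min. AlphaScreen streptavidin donor/nickel chelate acceptor beads (10 ug/mL final), 30 min dark, luminescence read.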
Active calls of the source: *; u = inconclusive; x = not tested or not shown; [ ] = remark or other dose. The list is not random: actives were taken first. Their share in the collection is about 11%. The call rests on the fitted dose curve; in most records, active means well fitted inhibition curve with a large enough effect; inconclusive means small, poorly fitted or top-dose-only effect; inactive means no such curve, though single readings can be large or run the other way. Potency means the concentration at half of the fitted maximal effect.

SMILES	L3MBTL1 block	JMJD2A Tudor inh	G9a inh	BAZ2B block	HP1b binding inh
COc1ccc(Oc2ncc3nc(-c4cc(F)cc(F)c4)c(=O)n(C)c3n2)cc1	x	x	-7%[12.7 µM]	x	x
COc1ccc(C(c2c(O)cc(C)n(Cc3ccco3)c2=O)N2CCCCC2)cc1OC (stereo not drawn)	x	-9%	0%[59 µM]	0%	19%[57 µM]
COc1ccc(-n2c(=S)[nH]c3[nH]ncc3c2=O)cc1	5%	u	x	u	37%
O=c1n(Cc2ccc([N+](=O)[O-])cc2)c2ccccc2c2nc(-c3ccccc3)nn12	x	-17%	5%[59 µM]	-22%	17%
Cc1csc2nc(-c3cccc(NC(=O)c4cccc(F)c4)c3)cn12	x	-12%	4%[59 µM]	-27%	19%[57 µM]
COc1cc(O)c(C(=O)/C=C/c2ccc(OC)c(O)c2)c(OC)c1	x	x	-49%[2.33 µM]	x	x
CCc1ccc(-c2nc(CS(=O)CC(=O)NCCc3ccccc3)c(C)o2)cc1 (stereo not drawn)	x	-21%	79µM*	-10%	22%
C/C(=N\Nc1ccc(Cl)c(C(=O)O)c1)c1ccc(Br)s1	x	28µM*	35µM*	u	u
CCN1CCN(c2ccc(S(=O)(=O)N3CCOCC3)cc2NC(=O)c2sccc2C)CC1	-7%	-21%	13µM*	-5%	6%
Cc1ccc(-c2nc(CS(=O)CC(=O)NCc3ccccc3)c(C)o2)cc1 (stereo not drawn)	x	-17%	50µM*	-21%	31%
CCC(CC)C(=O)Nc1ccc(OCc2cc(=O)n3ccc(C)cc3n2)cc1	x	5%	-34%[59 µM]	9%	29%[57 µM]
Cc1nc(N2CCCCC2)c2ccsc2n1	x	0.79µM*	20µM*	5µM*	u
CCC1CCCCN1Cc1ccc(OC)c(C)c1 (stereo not drawn)	x	7.1µM*	50µM*	56µM*	u
CCOC(=O)c1[nH]c(C)c(/C(O)=C2\C(=O)C(=O)N(CCCn3ccnc3)C2c2ccncc2)c1C (stereo not drawn)	-1%	35µM*	50µM*	u	21%
CCOc1ccccc1C1NC(c2ccc3c(c2)OCO3)=CC(c2ccccc2O)N1 (stereo not drawn)	x	-18%[57.1 µM]	x	x	8%[57 µM]
CSc1ccccc1C(=O)Nc1ccccc1C	4%	-8%	x	-2%	5%
CC(O)CN(CCC(N)=O)CCC(N)=O (stereo not drawn)	6%	u	35µM*	56µM*	-27%
Cc1[nH]ccc(=O)c1Cc1c(Cl)cccc1Cl	x	-1%	2%	-2%	20%
O=C(CSc1nccn1Cc1ccccc1)Nc1nc2ccccc2s1	x	50µM*	-43%[59 µM]	u	-5%[57 µM]
CCc1ccc(NC(=O)CSc2nc3c(sc4ccccc43)c(=O)n2CCCOC(C)C)cc1	x	-24%	12%[59 µM]	0%	46%
COc1ccc(CNC(=O)CS(=O)Cc2nc(-c3ccccc3C)oc2C)cc1 (stereo not drawn)	x	-23%	u	-9%	16%
COc1ccccc1NC(=O)CSc1nnc2ccc(-c3cccnc3)nn12	-3%	-15%	40µM*	71µM*	14%
COc1ccc(CC(=O)Nc2nc3c(s2)CC(C(C)(C)C)CC3)cc1 (stereo not drawn)	x	-26%	1%[59 µM]	-1%	22%
Cc1cccc(OCC(=O)O/N=C(\N)Cc2ccc([N+](=O)[O-])cc2)c1	11%	-13%	35µM*	4%	40%
CCOc1ccccc1NC(=O)CSc1nnc2ccc(-c3cccnc3)nn12	10%	-5%	5%	-15%	31%
SMILES	L3MBTL1 block	JMJD2A Tudor inh	G9a inh	BAZ2B block	HP1b binding inh
CC(=O)Oc1ccc(N(C(C)=O)S(=O)(=O)c2cccs2)c2ccccc12	x	-14%	13µM*	-24%	2%
Cc1sc(NC(=O)C2CCCO2)c(C#N)c1C (stereo not drawn)	x	-20%	u	-27%	-7%
O=S(=O)(c1ccc(Cl)cc1)N1CCN(Cc2c[nH]c3ccccc23)CC1	x	3%	-32%[59 µM]	-36%	26%
CCOc1ccccc1CNC(=O)C(CC)n1nc(C)c2c(C)n(-c3ccccc3)nc2c1=O (stereo not drawn)	x	-13%	-2%[59 µM]	-15%	15%
COc1cccc(/C=C/C(=C2/C(=O)N(c3ccccc3)N=C2C)c2ccc(C)cc2)c1OC	-14%	u	1.1µM*	u	u
CCOC(=O)c1ccc(S(=O)(=O)NNS(=O)(=O)c2ccc(C)cc2)cc1	x	-13%	7%[2.33 µM]	3%	34%
CCC(C(=O)N1CCN(c2ccccc2)CC1)n1nc(C)c2sc3ccccc3c2c1=O (stereo not drawn)	x	-9%	-5%[59 µM]	0%	18%
COc1ccc(-n2c3c(cc(-c4nc(-c5ccc(Cl)cc5)cs4)c2=O)C(=O)CC(C)(C)C3)cc1Cl	x	-10%	8.9µM*	-36%	29%
CC1CCN(CC(=O)Nc2ccc(S(=O)(=O)N3CCCCC3)cc2)CC1	12%	-6%	x	7%	24%
C#CCOc1ccc(/C=C2/C(=O)ON=C2C)cc1Br	x	-9%	35µM*	-5%	8%
O=C(NCc1ccccn1)Nc1cccc(NC(=O)NCc2ccccn2)c1	16%[11.4 µM]	-5%[57.1 µM]	8%[59 µM]	-36%	38%
Cc1ccccc1OCc1nc(C#N)c(N2CCCC2)o1	u	0%	28µM*	45µM*	20%
O=C(Nc1ccc2oc(-c3ccncc3)nc2c1)c1ccc2c(c1)OCO2	x	u	u	u	10%
Cc1cccc(-c2noc(CNC(=O)c3ccccc3Br)n2)c1	x	-12%	1%[59 µM]	-2%	34%
C=CCn1c(SCC(=O)N2CC(C)OC(C)C2)nnc1-c1ccncc1 (stereo not drawn)	0%	0%	7.9µM*	-5%	29%
Clc1ccc(-c2nnc(-c3ccco3)nc2N2CCCCC2)cc1	-22%	45µM*	10µM*	50µM*	-18%
Cc1nc2sc(C(c3ccco3)N3CCN(c4cccc(Cl)c4)CC3)c(O)n2n1 (stereo not drawn)	-2%	u	13µM*	u	-17%
N#Cc1nc(Cc2cccc3ccccc23)oc1N1CCC(C(N)=O)CC1	-1%	-35%	-14%[59 µM]	-39%	-4%
CCOc1ccc(NC(=O)CN(C)C(=O)c2ccncc2)cc1OCC	x	-5%	40µM*	-35%	46%
CC(C)CCn1nnnc1C(c1ccc(N(C)C)cc1)N1CCN(C(=O)c2ccco2)CC1 (stereo not drawn)	-8%	u	50µM*	u	-20%
O=C(O)c1cccc(S(=O)(=O)Nc2ccc(N3CCCCC3)cc2)c1	-6%	-21%	x	x	10%
COC(=O)c1c(NC(=O)c2ccc(Br)o2)sc(C)c1C	-5%	2%	50µM*	11%	-6%
